The source made the active and inactive calls. How the calls were made is not given here.
Target: L-lactate dehydrogenase (Plasmodium falciparum (isolate CDC / Honduras)) (UniProt Q27743)
Assay: PfLDH activity inhibition – cell lysate, 3D7 strain, counter-screen for P. falciparum growth inhibition project (AID 2304);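 further: 0% = vehicle and 100% = reference inhibitor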
Settings: P. falciparum 3D7 crude extract, LDH APAD/NBT absorbance; at 2 µM; hits give high values

Sequence of L-lactate dehydrogenase (Plasmodium falciparum (isolate CDC / Honduras)) (Q27743 whole entry, looked up): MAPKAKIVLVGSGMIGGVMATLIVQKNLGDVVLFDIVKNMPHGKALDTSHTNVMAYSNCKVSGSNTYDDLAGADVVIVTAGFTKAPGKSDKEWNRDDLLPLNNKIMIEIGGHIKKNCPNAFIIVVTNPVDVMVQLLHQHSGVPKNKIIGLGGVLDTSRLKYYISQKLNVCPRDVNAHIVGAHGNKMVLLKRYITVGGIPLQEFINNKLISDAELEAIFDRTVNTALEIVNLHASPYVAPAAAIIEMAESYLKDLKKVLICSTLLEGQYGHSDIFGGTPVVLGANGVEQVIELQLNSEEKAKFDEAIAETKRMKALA

`Cc1cc(-c2cccc(CNCCc3ccc(Cl)cc3)c2)cnc1N` was tested. Which inhibition did it give?
The inhibition was 0% (inactive).

`CCCCCCN1CCN(Cc2cccc(NC(=O)c3cccc(OCC)c3)c2)CC1` was tested. Which inhibition did it give?
The inhibition was 0% (inactive).

`CCOc1ccc(Br)cc1/C=C/C(=O)Nc1ccc2c(c1)CN(C)CCC2` was tested. Which inhibition did it give?
Its inhibition is 1% (inactive).

How did the inhibition turn out when `O=C(CN1CCN(C(=O)c2ccco2)CC1)Nc1ccc(Br)cc1Cl` was run?
The inhibition was -6% (inactive).

For `FC(F)(F)c1ccc2nc(-c3ccc(-c4ccc(CNCC5CCCO5)cc4)cc3)[nH]c2c1` (stereo not given), which inhibition is on record?
Its inhibition is -3% (inactive).

`CC[C@H](NC(=O)c1ccc(NC(=O)OC(C)(C)C)cc1)C(=O)N[C@@H](CO)C(=O)NCCCCc1ccccc1` was tested. Which inhibition did it give?
Its inhibition is 1% (inactive).

For `Cc1cccc(C(=O)Nc2ccnc(N3CCC(N(C)Cc4cccc(O)c4)CC3)c2)c1`, which inhibition is on record?
The inhibition was -1% (inactive).

Which inhibition does the source give for `CCCSc1nc2c(c(=O)n1CCc1ccccc1)C1(CCCC1)Cc1ccccc1-2` here?
The inhibition was -4% (inactive).

Which inhibition does the source give for `COc1ccc2c(NN=Cc3cccnc3)ccnc2c1` here?
The inhibition was -4% (inactive).

How did the inhibition turn out when `Cc1cc(N[C@@H](CC(C)C)C(=O)NCc2cccc(F)c2)nc(NCC2CCCCC2)n1` was run?
The inhibition was -3% (inactive).

For `CN1CCCN(Cc2ccc(-c3ccc(NC(=O)c4ccc(C#N)cc4)cc3)cc2)CC1`, which inhibition is on record?
The inhibition was 4% (inactive).

`O=C(N[C@@H](CC1CCCCC1)C(=O)NCCN1CCCC1)c1ccc(O)c(-c2ccc(Cl)c(Cl)c2)c1` was tested. Which inhibition did it give?
The inhibition was 2% (inactive).

`NC(N)=Nc1nc(-c2ccc(NC(=O)Nc3cccc(-c4csc(N=C(N)N)n4)c3)cc2)cs1` was tested. Which inhibition did it give?
Its inhibition is 3% (inactive).

For `CC(C)COc1ccc(Cl)cc1Cc1ccc(-c2nc3c(cnc4ccccc43)[nH]2)o1`, which inhibition is on record?
The inhibition was 1% (inactive).

How did the inhibition turn out when `CC1(C)N=C(N)N=C(N)N1OCc1cc(Cl)c(Cl)cc1CON1C(N)=NC(N)=NC1(C)C` was run?
Its inhibition is 4% (inactive).

With `CN(C)CCNCc1cccc(-c2cccc(-c3nc4ccccc4[nH]3)c2)c1` as the compound, how does the inhibition read?
Its inhibition is -3% (inactive).

With `CCn1ccc2c(N3CCCS3(=O)=O)cc(C(=O)N[C@@H](Cc3ccccc3)[C@H](O)CNC3CCCCC3)cc21` as the compound, how does the inhibition read?
The inhibition was 1% (inactive).

With `CCCCCCN1CCN(Cc2cccc(NC(=O)c3cc4ccccc4s3)c2)CC1` as the compound, how does the inhibition read?
The inhibition was -1% (inactive).

For `N#Cc1ccc2c(c1)CCN(CCC1CCC(NC(=O)c3cc4cccc([N+](=O)[O-])c4[nH]3)CC1)C2` (stereo not given), which inhibition is on record?
The inhibition was -5% (inactive).

With `O=C(Cn1c(CCc2cccc(F)c2F)cc(=O)c2cccnc21)N(CCCn1ccnc1)Cc1ccc(-c2ccc(C(F)(F)F)cc2)cc1` as the compound, how does the inhibition read?
The inhibition was -3% (inactive).

For `O=C(Nc1cccc(OCCN2CCCC2)c1)Nc1ccc(Cl)c(Cl)c1`, which inhibition is on record?
Its inhibition is -5% (inactive).

Which inhibition does the source give for `Cc1ccc(Nc2nc(C)cc(Nc3cccc(NS(C)(=O)=O)c3)n2)cc1` here?
The inhibition was 0% (inactive).

Which inhibition does the source give for `Cc1cccc2c3c([nH]c12)C1(CCN(Cc2ccccc2)CC1)NC(C(=O)NCc1ccccc1)C3` (stereo not given) here?
Its inhibition is -2% (inactive).

For `OCCn1c(CNCCCNc2nc3ccccc3[nH]2)cc2c(Cl)cc(Cl)cc21`, which inhibition is on record?
Its inhibition is -6% (inactive).

`CCOc1ccc2c(NN=Cc3cccc([N+](=O)[O-])c3)cc(C)nc2c1` was tested. Which inhibition did it give?
Its inhibition is 3% (inactive).

For `CCN(CC)CCN(CCCc1ccc(-c2ccc(C(F)(F)F)cc2)cc1)C(=O)Cn1c(CCc2cccc(F)c2F)nc(=O)c2c1CCC2`, which inhibition is on record?
The inhibition was -2% (inactive).

With `Cc1cc(C(=O)Nc2nc(-c3ccccn3)nc3ccsc23)no1` as the compound, how does the inhibition read?
Its inhibition is 0% (inactive).

With `CCCN(CCC)CCCNc1ccc(C(=O)Nc2ccc(C)c(F)c2)cc1[N+](=O)[O-]` as the compound, how does the inhibition read?
Its inhibition is 3% (inactive).

For `CCN(CC)CCN(Cc1ccc(-c2ccc(C(F)(F)F)cc2)cc1)C(=O)Cn1cc(CCCc2cccc(F)c2F)c(=O)c2ccccc21`, which inhibition is on record?
Its inhibition is -4% (inactive).

With `O=C(Cc1ccc(NC(=O)c2ccc(O)c(-c3ccc(Cl)c(Cl)c3)c2)cc1)NCCc1ccc(Cl)c(Cl)c1` as the compound, how does the inhibition read?
The inhibition was 2% (inactive).

For `C=CCO[C@@H]1O[C@H](COC(c2ccccc2)(c2ccccc2)c2ccccc2)[C@@H](OC(C)=O)[C@H](OC(C)=O)[C@H]1NC(C)=O`, which inhibition is on record?
The inhibition was -1% (inactive).

With `CCOc1cc(NCCSCc2nc[nH]c2C)nc2ccccc12` as the compound, how does the inhibition read?
The inhibition was 1% (inactive).

How did the inhibition turn out when `Cc1cc(C(=O)Nc2ccc(-c3nc4ccccc4[nH]3)cc2)ccc1[N+](=O)[O-]` was run?
Its inhibition is 1% (inactive).

Which inhibition does the source give for `Cc1ccc(C)c2sc(N(CCCn3ccnc3)C(=O)C=Cc3cccs3)nc12` here?
Its inhibition is 0% (inactive).

Which inhibition does the source give for `COc1cc(C=Cc2ccc3ccccc3n2)cc(Br)c1OCC(=O)N(C)C` here?
The inhibition was 3% (inactive).

How did the inhibition turn out when `O=C(Nc1ccc(N2CCCCC2)c(Cl)c1)c1ccc(Br)o1` was run?
Its inhibition is -1% (inactive).

For `Cn1cnc(CCNC(=O)c2cccc(-c3cccc(-c4nc5ccc(C(F)(F)F)cc5[nH]4)c3)c2)c1`, which inhibition is on record?
The inhibition was 4% (inactive).

Which inhibition does the source give for `CC(Cc1ccc(CN(CC(N)=O)Cc2ccc(CC(C)NCCc3cccc(Cl)c3)cc2)cc1)NCCc1cccc(Cl)c1` (stereo not given) here?
The inhibition was 2% (inactive).

Which inhibition does the source give for `CCC1CCCCN1S(=O)(=O)c1ccc(OC)c(N2CCN(C(=O)C(Cl)(Cl)Cl)CC2)c1` (stereo not given) here?
The inhibition was 5% (inactive).

`Cc1cc2ncn(-c3ccnc(N4CCN(CCCN5CCCC5)CC4)n3)c2cc1C` was tested. Which inhibition did it give?
The inhibition was -4% (inactive).

From PubChem BioAssay
